M4 ag: CHRM4 agonism in calcium assay; AID 624127; activation, % at 3 µM; actives 0.14% (n = 360,000); CHO-K1 hM4/Gqi5, Fluo-8 calcium fluorescence; vehicle 0%, full acetylcholine response 100%; P08173;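 active = activation above the run mean over all test wells plus 3 SD, cut at about 32% in these data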;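 also: peak over basal fluorescence ratio per well then scaled between controls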
Target sequence (P08173 whole entry, looked up): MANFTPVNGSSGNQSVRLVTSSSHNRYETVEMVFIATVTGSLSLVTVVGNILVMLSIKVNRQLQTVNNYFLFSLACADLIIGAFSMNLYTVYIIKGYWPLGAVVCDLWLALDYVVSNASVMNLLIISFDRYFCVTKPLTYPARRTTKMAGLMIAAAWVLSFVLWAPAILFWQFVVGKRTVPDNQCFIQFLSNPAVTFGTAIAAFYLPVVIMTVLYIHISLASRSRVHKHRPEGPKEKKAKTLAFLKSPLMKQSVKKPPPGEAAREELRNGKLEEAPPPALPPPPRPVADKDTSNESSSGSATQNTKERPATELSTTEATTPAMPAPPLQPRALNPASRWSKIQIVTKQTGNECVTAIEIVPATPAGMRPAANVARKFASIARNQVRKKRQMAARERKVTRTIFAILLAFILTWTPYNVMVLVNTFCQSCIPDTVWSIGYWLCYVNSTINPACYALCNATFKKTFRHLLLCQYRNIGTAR
M4 PAM: positive allosteric modulators of human muscarinic M4 receptor; activation, % at 3 µM; P08173; CHO-K1 hM4/Gqi5, Fluo-8 calcium fluorescence, ACh EC20; 0% = ACh EC20, 100% = maximal ACh; actives 0.4% (n = 360,000);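 active = activation above its plate's cutoff, the mean activation of sample wells plus 3 SD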
CHO-K1 Ca ag: counter-screen for M1 agonists: effect in parental CHO-K1 cells. Fluo-8 calcium fluorescence; scaled to maximal ATP response, vehicle zero. AID 602248. activation, % at 3 µM. actives 0.48% (n = 360,000); in the data active = activation above about 15%;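 also: untransfected CHO-K1 host cells lacking M1 receptor as counterscreen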
M4 antag: CHRM4 antagonism in calcium assay. CHO-hM4 cells, ACh EC80, Fluo-8 calcium fluorescence. inhibition, % at 3 µM. P08173. actives 0.73% (n = 360,000);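 active = inhibition above its plate's cutoff, the mean inhibition of sample wells plus 3 SD, cut at about 27% in these data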
CHO-K1 Ca PAM: M1 PAM counterscreen hit in parental CHO-K1 cells | ATP EC20, Fluo-8 calcium fluorescence; 0% at ATP EC20, 100% at ATP max | activation, % at 3 µM | actives 0.02% (n = 360,000) | AID 602247;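 active = activation above the run cutoff, the mean activation of all test compounds plus 3 SD, cut at about 40% in these data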;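 also: peak over basal fluorescence ratio in a 140 s read after ATP addition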
CHO-K1 Ca antag: nonselective inhibitor or artifact in parental CHO-K1 cells | ATP-induced calcium, Fluo-8 fluorescence | inhibition, % at 3 µM | actives 0.6% (n = 360,000);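 active = inhibition above a per-plate cutoff, the plate's mean sample inhibition plus 3 SD, cut at about 24% in these data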
Hits are given with their value; 0 = inactive. A selection: hits, their analogues and other compounds. The true share with any hit is near 2%.

SMILES	M4 ag	M4 PAM	CHO-K1 Ca ag	M4 antag	CHO-K1 Ca PAM	CHO-K1 Ca antag
CCOc1ccccc1NC(=O)C1CCCN(S(=O)(=O)c2ccc3c(c2)C(C)(C)C(=O)N3C)C1 (centres undefined)	0	0	0	0	0	0
Fc1ccc(COc2ccccc2CNCc2ccncc2)cc1	0	0	0	0	0	0
CCCn1ncc(CN2CCCC(C(=O)c3cccc(OC(C)C)c3)C2)c1C (centres undefined)	0	0	0	66	0	0
CCn1c(=O)c(C(=O)NNC(=O)c2ccccc2Cl)c(O)c2ccccc21	54	0	35	0	0	0
O=C(Cc1ccccc1)N/N=C/c1ccc(S(=O)(=O)O)o1	0	0	0	0	0	0
CC1(c2ccc(OC(F)F)cc2)NC(=O)N(CC(=O)Nc2ccccc2)C1=O (centres undefined)	67	0	46	0	0	0
COc1ccc(N(CC(=O)NCCc2ccccc2)C(=O)c2csnn2)cc1	0	0	0	0	0	0
COc1ccc(CN([C@H](CO)CC(C)C)S(=O)(=O)N(Cc2ccccc2)[C@H](CO)CC(C)C)cc1	0	0	0	41	0	0
O=C1c2cccc3c(O)ccc(c23)C(=O)N1Cc1ccccc1	178.3	0	149.2	46.7	0	60.3
O=C(N/N=C/c1cc(Cl)cc(Cl)c1O)c1ccncc1	0	0	15	0	0	0
COC(=O)c1sc(-c2ccccc2)cc1NC(=O)c1cc(OC)cc(OC)c1	0	0	0	0	0	0
CN(c1ccc(Cl)cc1)c1cc2c(c3c1ccn3C)C1CCC2C1 (centres undefined)	0	0	0	0	0	0
Cc1cc(C)n(-c2ccc(NC(=O)C3CCN(Cc4ccccn4)CC3)cc2)n1	0	22	0	0	0	0
COc1ccc(C(=O)N/C(=C/c2ccc(Cl)cc2)C(=O)Nc2ccc(C(=O)O)cc2)cc1	0	0	0	0	0	25
CSc1ccccc1-c1cnc(NC(C)=O)cn1	0	0	0	0	0	0
O=C(NCc1ccccc1)C1c2ccccc2OCC(=O)N1Cc1ccc2c(c1)OCO2 (centres undefined)	0	0	0	0	0	0
COc1ccccc1N1C(=O)C2C(C(=O)c3ccccc3)=NN(c3ccc(Br)cc3)C2C1=O (centres undefined)	0	0	31	37	0	30
COc1ccc(CCNC(=O)c2cc3sc(Cl)cc3n2C)cc1OC	0	0	0	0	0	24
Cc1ccc(CCNC(=O)CN2CCN(Cc3ccccc3F)C2=O)cc1	0	30	0	0	0	0
COc1ccc(N2CCN(C(=O)C(NC(=O)c3c(F)cccc3F)C(C)C)CC2)cc1 (centres undefined)	0	0	0	0	0	0
CCc1cc(OCCCCNCc2ccccc2)ccc1Cl	0	0	16.8	0	0	0
CCOC(=O)C1(CC2CCCCO2)CCN(Cc2cn[nH]c2-c2cccc(F)c2)CC1 (centres undefined)	0	0	0	0	0	0
CN1CCN(C2Cc3ccc(F)cc3Sc3cc(F)c(Cl)cc32)CC1 (centres undefined)	0	0	0	0	0	0
Cc1nn(-c2ccc(Cl)nn2)c(=O)c2ccccc12	0	0	0	0	0	0
Cc1nc(SCC(=O)Nc2c(C)nn(C)c2C)c2cnn(-c3ccccc3)c2n1	0	0	0	0	0	0
SMILES	M4 ag	M4 PAM	CHO-K1 Ca ag	M4 antag	CHO-K1 Ca PAM	CHO-K1 Ca antag
CC1CN(C(=O)CCNC(=O)c2ccc(Cl)cc2)CC(C)O1 (centres undefined)	0	0	0	0	0	0
CCOC(=O)C1CCN(S(=O)(=O)c2ccc(C)c(C)c2)CC1	0	0	17	0	0	0
CCCOc1ccccc1NC(=O)c1ccc([N+](=O)[O-])cc1	0	0	0	0	0	0
O=C(c1ccc(Cl)cc1)C1CCN(C(=O)c2ccc(F)cc2)CC1	0	0	0	0	0	0
Cc1ccc(-n2c(-c3ccc(Br)cc3)c[n+]3c2CCc2ccc4cccnc4c2-3)cc1	0	0	0	41.2	0	0
CN(C(=O)COC(=O)c1ccc2ccccc2n1)C1CCCCC1	0	25	0	0	0	0
COC(=O)c1sc(-c2ccccc2)cc1NC(=O)c1ccc(OC)cc1	0	24	0	0	0	0
CCOc1ccc(NC(=S)NC(=O)c2cccnc2)c([N+](=O)[O-])c1	0	0	0	0	0	0
CC1=C(C(=O)N2CCCCCC2)CC(CC(=O)NCCN2CCOCC2)C(=O)N1Cc1ccc(F)cc1 (centres undefined)	0	0	0	0	0	0
CSc1sc(C(=O)NC(=O)NCc2ccncc2)c(C)c1-c1ccon1	0	0	0	0	0	0
Cc1ccc2c(c1)CCCN2CC(=O)Nc1cccc(S(=O)(=O)N2CCCC2)c1	0	0	0	0	0	0
NCCOc1ccc(C23CC4CC(CC(C4)C2)C3)cc1	0	0	16.7	0	0	0
Cc1nc(C(F)(F)F)ccc1C(=O)N1CCC(C)(C(=O)NS(=O)(=O)C2CC2)C1 (centres undefined)	0	0	0	0	0	0
Cc1ccccc1CSc1nc2c(c(=O)[nH]1)CCC2	0	36.9	0	0	0	0
C=C[C@@H]1c2cccc(C)c2N(S(=O)(=O)c2ccc(C)cc2)[C@H](c2ccc(OC(C)=O)cc2)C1(C#N)C#N	0	0	0	0	0	0
O=C(c1ccc(-n2c(SCc3cccc(F)c3)nc3ccccc3c2=O)cc1)N1CCOCC1	0	0	0	0	0	0
CCN(CC)CCN(C(=O)c1ccc([N+](=O)[O-])cc1)c1nc2ccc(OC)cc2s1	0	32	0	0	0	0
O=C(C[n+]1cc(-c2ccccc2)n2c1CCC2)c1cccs1	0	0	0	0	0	0
COc1ccc(CCC(=O)OCC(=O)c2ccc(C)cc2)cc1	0	0	0	0	0	0
Cn1c(=O)[nH]c(=O)c2c1nc(NCc1ccccc1)n2CCCc1ccccc1	0	0	0	0	0	26
Cc1oc(S(=O)(=O)N(C)C)cc1C(=O)Nc1ccc(F)cc1	0	0	0	0	0	0
CCN(CC(=O)Nc1c(F)cccc1F)C(=O)/C=C/c1ccc(OCC#N)c(OC)c1	0	28.6	0	0	0	0
COc1cccc(C(=O)N=c2sc3cc(S(C)(=O)=O)ccc3n2C)c1	0	0	0	0	0	0
O=C(Nc1ncccc1O)c1cccc(S(=O)(=O)N2CCCC2)c1	0	0	0	0	0	26
COc1ccccc1CNC(=O)c1ccc2nc(N3CCOCC3)sc2c1	0	0	0	0	0	0
